What all share (settings): concentration: 1 μM,replicates: in singlicate; n = 1
Test [1] relates to T1, IKK-alpha.
T1 construct: gene CHUK

The subject of test [2] is T2, IKK-beta.
T2 construct: gene IKBKB

Test [3] concerns T3, IKK-epsilon.
T3 construct: gene IKBKE

Test [4] deals with INSRR.
The subject of test [5] is INSR.
Test [6] deals with IRAK1.
Test [7] relates to IRAK3.
For test [8], the system named is IRAK4.
Test [9] concerns ITK.
Test [10] concerns JAK1(JH1domain-catalytic).
In test [11] the test system is JAK1(JH2domain-pseudokinase).
Test [12] relates to JAK2(JH1domain-catalytic).
Test [13] has as its system JAK3(JH1domain-catalytic).
For test [14], the system named is T4, JNK1.
T4 construct: gene MAPK8

In test [15] the test system is T5, JNK2.
T5 construct: gene MAPK9

Test [16] has as its system T6, JNK3.
T6 construct: gene MAPK10

For test [17], the system named is KIT-autoinhibited.
Test [18] concerns KIT.
For test [19], the system named is LATS1.
The subject of test [20] is LATS2.

Consider 4 compounds from article PMC5540273 (PLoS ONE, 2017).
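Also: KINOMEscan kinase panel screen.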

With `COc1cc2nccc(Nc3ccc(Oc4ccccc4)cc3)c2cc1OC.Cl` [GI261656], the “%Inh” value in test [1] is listed as 0%; in test [2] it was 0%; in test [3], 35%; in [4], 0%; in [5] it was 0%; in test [6] it was 0%. The “%Inh” value turned out to be 0% in test [7]; 0% in test [8]; 0% in test [9]; 8% in test [10]; 0% in test [11]; 100% in test [12]. Further, the “%Inh” value in test [13] is reported as 0%; in test [14], 4%; in test [15], 10%; in test [16] it was 0%; in test [17], 0%; in test [18], 79%. Moreover, the results for the “%Inh” value in test [19] and in test [20] were 0% and 9%, respectively.

With `CSc1nccc(-c2c(-c3ccc(F)cc3)ncn2CCCN2CCOCC2)n1.Cl` [SB-217146], the “%Inh” value is listed as 0% in [1]; 0% in test [2]; 0% in [3]; 0% in test [4]; 2% in test [5]; 25% in [6]. Further, the “%Inh” value in test [7] stood at 0%; in [8], 0%; in [9], 6%; in test [10] it was 0%; in [11], 40%; in [12], 39%. Further, the “%Inh” value amounted to 0% in test [13]; 10% in [14]; 45% in test [15]; 34% in [16]; 32% in test [17]; 0% in [18]. Besides, the “%Inh” value in [19] and in test [20] was 0% throughout.

Take `Cl.Nc1n[nH]c2cc(-c3ccccn3)ccc12` [GSK2189892]: the “%Inh” value in test [1] amounted to 0%; in test [2], 0%; in test [3], 24%; in test [4], 0%; in [5] it was 0%; in test [6] it was 0%. For the same compound, the “%Inh” value in [7] came to 6%; in [8] it was 0%; in test [9], 4%; in [10], 10%; in [11] it was 14%; in test [12], 31%. In addition, the “%Inh” value in test [13] is on record as 0%; in test [14], 0%; in [15], 0%; in [16], 0%; in test [17], 0%; in [18], 4%. The “%Inh” value in test [19] came out at 0%; in [20] it was 9%.

For `CCn1c(-c2nonc2N)nc2cncc(CNC3CCNCC3)c21.Cl` [SB-747651], the “%Inh” value was determined as 39% in [1]; 27% in test [2]; 5% in [3]; 0% in test [4]; 14% in test [5]; 56% in test [6]. The “%Inh” value in test [7] is reported as 0%; in test [8], 41%; in test [9] it was 9%; in test [10], 15%; in [11], 0%; in test [12], 19%. In addition, the “%Inh” value is given as 0% in test [13]; 25% in [14]; 6% in [15]; 3% in test [16]; 0% in [17]; 0% in [18]. The “%Inh” value in test [19] was 0%; in [20], 53%.
